Data from PubChem BioAssay AID504652 (National Center for Advancing Translational Sciences (NCATS), 2011).
The whole screen tested about 360,000 compounds, of which about 11,000 (3.1%) were called active. Shown is part of a subset that was picked to be rich in actives. A number with no mark means an inactive call. No stated cut-off is given here; in the data, active means activity change below about -30%; inactive means the rest.

Biological target: D(1A) dopamine receptor (Homo sapiens) (UniProt P21728)
Sequence (P21728 whole entry, looked up): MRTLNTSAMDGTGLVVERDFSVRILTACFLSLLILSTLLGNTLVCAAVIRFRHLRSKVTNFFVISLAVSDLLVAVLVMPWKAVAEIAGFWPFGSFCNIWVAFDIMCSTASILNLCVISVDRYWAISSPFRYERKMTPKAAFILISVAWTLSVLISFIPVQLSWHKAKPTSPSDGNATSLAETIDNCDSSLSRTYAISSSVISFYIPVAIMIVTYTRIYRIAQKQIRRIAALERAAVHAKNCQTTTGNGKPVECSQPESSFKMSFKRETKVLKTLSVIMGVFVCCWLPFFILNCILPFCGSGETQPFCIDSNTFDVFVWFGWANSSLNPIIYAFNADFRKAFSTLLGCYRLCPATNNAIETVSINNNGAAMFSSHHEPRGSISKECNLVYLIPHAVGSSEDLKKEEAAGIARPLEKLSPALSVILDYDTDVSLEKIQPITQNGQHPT
Assay: Antagonist of Human D 1 Dopamine Receptor: qHTS
Details: HEK293 TREx D1 cells, calcium flux, dopamine EC80; at 10 µM; stronger effect = lower value
In short: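 Compound effects on dopamine-evoked calcium signalling were measured in tetracycline-induced HEK293 Trex D1 cells. Dopamine at EC80 followed a 180 s compound pre-read, and fluorescence was tracked kinetically for 180 s more.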
On the % scale 0 is the no-effect control and ±100 the full control effect.

| Structure (SMILES) | activity change, negative = inhibition |
| --- | --- |
| CC(C)CC(=O)NCC(c1ccc2c(c1)OCO2)N1CCN(c2ccc(F)cc2)CC1 (stereo unspecified) | 19.3% |
| CN(C)CCCNC(=S)N1CCC(c2nc3ccccc3[nH]2)CC1 | 7.97% |
| Cc1ccc(C(=O)CC2(O)C(=O)N(CCc3ccccc3)c3ccc(Br)cc32)cc1 (stereo unspecified) | 12.6% |
| O=C(NCc1cccnc1)C(=O)NCC(c1cccnc1)N1CCN(c2ccccc2)CC1 (stereo unspecified) | 2.98% |
| CCc1nc2cccnc2n1-c1ccc(CC(=O)Nc2c(C)cccc2C)cc1 | 0.844% |
| CCCC(=O)Nc1cc(OCC)c(NC(=O)NC2CCCCC2)cc1OCC | -5.85% |
| Cc1ccc(NC(=O)c2ccc(CN3CC(=O)N4CCCCC4C3=O)cc2)c(Cl)c1 (stereo unspecified) | 1.45% |
| COc1cccc(N2CCN(S(=O)(=O)c3ccc4c(c3)CCCN4C(C)=O)CC2)c1 | -35.4% (active) |
| Cc1c(NC(=S)NCc2ccc(F)cc2)cccc1[N+](=O)[O-] | -31.5% (active) |
| COc1cccc(CNC(=O)C2CCN(S(=O)(=O)c3ccc4c(ccn4C)c3)CC2)c1 | -13.2% |
| COc1cc(OC)c(NC(=O)c2nc(-c3ccncc3)no2)cc1Cl | -32.7% (active) |
| CC(C)Oc1ccc(CN2CCC(n3nccc3NC(=O)c3cccnc3)CC2)cc1 | 8.77% |
| O=C(Cn1[nH]c(=O)c2ccccc2c1=O)Nc1cccc(-c2nnc3n2CCCCC3)c1 | -31.5% (active) |
| C/C(=N\NC(=O)C1(C)CC1(Br)Br)c1ccc(C)cc1C (stereo unspecified) | -58.1% (active) |
| CCN(CCn1cccn1)Cc1nc(-c2ccc(C(=O)OC)cc2)no1 | -44.5% (active) |
| Cc1nn(C)c2c1c(C(F)(F)F)cc(=O)n2C(C)C(=O)NCc1ccc(Cl)cc1 (stereo unspecified) | 16.7% |
| Cc1nn(C(C)C(=O)Nc2ccc(C(C)C)cc2)c(=O)c2c1sc1ccccc12 (stereo unspecified) | -14.9% |
| CCc1ccc(NC(=O)c2nn(-c3ccc(C)cc3)c(=O)n(C)c2=O)cc1 | -19.1% |
| Cc1ccc(S(=O)(=O)NC(N)=NCCC[C@@H](NC(=O)CNC(=O)c2ccccc2)C(=O)Nc2cc(C(F)(F)F)ccc2Cl)cc1 | 4.94% |
| Cc1cccc2c(=O)cc(CSc3ccccc3NC(=O)C(C)C)[nH]c12 | -2.11% |
| COc1ccc(S(=O)(=O)c2cn(C)c3cc(N4CCCCC4)c(F)cc3c2=O)cc1 | -5.11% |
| CCOc1ccc(CNC(=O)c2ccc(CS(=O)c3ccccc3)o2)cc1 (stereo unspecified) | -7.56% |
| Cc1cccc(-n2ccnc2SCC(=O)Nc2cc(C(F)(F)F)ccc2Cl)c1 | -5.92% |
| Cc1ccc(Cl)cc1NC(=O)CCC(=O)N1CC(C)Sc2ccccc21 (stereo unspecified) | 0.985% |
| Cc1ccc2nc(COc3ccccc3NC(=O)Nc3ccc(F)c(Cl)c3)cc(=O)n2c1 | -18.5% |
| CC(=O)Oc1cccc(N2C(=O)CC(Nc3ccc(N4CCOCC4)cc3)C2=O)c1 (stereo unspecified) | 9.21% |
